Bioassay records deposited in PubChem BioAssay by National Center for Advancing Translational Sciences (NCATS).
Hits are enriched below; roughly 14% of the tested compounds scored in any of these assays.
Pf growth 48h: P. falciparum growth inhibition at 48 hours (one generation). P. falciparum luciferase growth in erythrocytes, 48 h. actives 5.9% (n = 310,000). AID 504832. Potency, µM (titrated, usually from 28.7 µM), inactives show at the top dose activity change, negative = inhibition, hits mostly inhibitors; also: potency is read from the fitted curve at half-maximal effect
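Luminescence readout; reporter = integrated firefly luciferase in P. falciparum. RBC culture at 2% hematocrit, 0.1% parasitemia final, 37 C/5% CO2; decreased signal taken as growth inhibition.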
HCV inh: blocks hepatitis C virus | Potency, µM (titrated, usually from 41.8 µM), for the others: at the highest dose activity change, negative = inhibition, usual class: inhibitors | AID 651820 | actives 3.4% (n = 340,000) | Huh7.5.1 HCVcc-Cre infection, luciferase reporter, 44 h; also: potency is read from the fitted curve at half-maximal effect
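Seed cells (1,000/well) for 4 h; treat with compound and infect with HCVcc-Cre, moi about 0.5. Incubate 44 h, then detect luciferase activity.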
LASV entry inh: inhibitors of Lassa virus binding or cell entry; Potency, µM (doses to about 37.9 µM), without a hit: top-dose activity change, negative = inhibition, actives largely listed as inhibitors; actives 1.2% (n = 300,000); Lassa virus pseudotype entry inhibition, cell reporter; AID 540256; calls by dose curve; tested in HEK293 cells; also: potency is read from the fitted curve at half-maximal effect; nearly all actives have a fitted effect of over 50% in size
HCMV antiviral: inhibitors of human cytomegalovirus. AID 1259415. actives 4.5% (n = 410,000). activity change, negative = inhibition, % at 57.5 µM. HFF cells, HCMV-luciferase reporter, 72 h; hits give low values; in the data active = activity change below about -60%; inconclusive = no clear call, values can overlap the other calls; inactive = above about -39%
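Inhibition of viral replication was scored as loss of reporter luminescence in HFFs infected with HCMV-luciferase (MOI 1 PFU/cell) for 72 h; compounds tested at 2 doses, normalized to buffer and Salinomycin controls.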
Pf growth 96h: P. falciparum growth inhibition at 96 hours; P. falciparum luciferase reporter growth, 96 h; Potency, µM (top dose mostly 28.7 µM), without a hit: at the highest dose activity change, negative = inhibition, actives largely listed as inhibitors; actives 6.9% (n = 320,000); AID 504834; also: potency is read from the fitted curve at half-maximal effect
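P. falciparum expressing integrated firefly luciferase, in erythrocytes at 2% hematocrit, 0.05% parasitemia, incubated with compounds 96 h at 37 C, 5% CO2. Growth inhibition read as loss of luminescence; two-generation exposure targets delayed-death apicoplast inhibitors.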
MARV entry inh: inhibitors of Marburg virus binding or cell entry; Marburg virus pseudotyped entry inhibition, cell reporter; Potency, µM (top dose mostly 37.8 µM), for inactives: at the top dose activity change, negative = inhibition, hits mostly inhibitors; actives 1.8% (n = 300,000); calls by dose curve; tested in HEK293 cells; also: potency is read from the fitted curve at half-maximal effect
* hit, by the source's call; [ ] = another dose, or the depositor's remark. Unless noted, calls follow the shape of the dose curve; as a rule, active = well fitted inhibition curve with a large enough effect; inconclusive = small, poorly fitted or top-dose-only effect, or another doubt; inactive = no such curve, though single readings can be large or run the other way. % is scaled to controls: 0 for no effect and ±100 for the full control effect.

For Cc1cnn(-c2cc(N/N=C/c3cccc(F)c3)ncn2)c1 the results were Pf growth 48h 1%, HCV inh 10%, LASV entry inh -8%, HCMV antiviral -17, Pf growth 96h 1.9µM* and MARV entry inh 0%.
`CC(=O)N(C)c1ccc(NC(=S)Nc2ccccc2)cc1` gave Pf growth 48h 20%, HCV inh 18%, LASV entry inh 0%, HCMV antiviral -14, Pf growth 96h 7% and MARV entry inh 13%.
`O=c1cc(CN2CCN(c3ccccc3)CC2)c2cc(O)c(-c3ccccc3)cc2o1` gave Pf growth 48h 2.6µM*, HCV inh -1%, LASV entry inh -14%, HCMV antiviral inconclusive, Pf growth 96h 3.3µM* and MARV entry inh inconclusive.
Screening CC1CCN(C(=O)CSc2nc3ccccc3c(=O)n2Cc2ccc3c(c2)OCO3)CC1 returned Pf growth 48h inconclusive, HCV inh inconclusive, LASV entry inh 1%, HCMV antiviral inconclusive and MARV entry inh -28%.
`Cc1cc(C)c2nc(N3CCC(C(=O)NCCCN4CCCCC4)CC3)sc2c1` gave HCV inh inconclusive, LASV entry inh inconclusive, HCMV antiviral -103* and MARV entry inh inconclusive.
`N#CC(C#N)[C@@H](c1ccsc1)c1c(-c2ccccc2)[nH][nH]c1=O` gave MARV entry inh 2%.
Screening CCCCCc1ccc(CC(=O)O)cc1 returned Pf growth 48h 10%, HCV inh 24%, LASV entry inh 10%, HCMV antiviral 36, Pf growth 96h 9.3µM* and MARV entry inh -1%.
For CC(C)C(C)(C#N)NC(=O)CSc1ncnc2sc(-c3ccccc3)cc12 (stereo not drawn) the results were Pf growth 48h -19%, HCV inh 13µM*, LASV entry inh -17%, HCMV antiviral -33 and MARV entry inh -26%.
Cn1cc(CCC(=O)N2CCCC(CCC(=O)NCc3ccccc3F)C2)cn1 (stereo not drawn) was read as Pf growth 48h 10%, HCV inh 24%, HCMV antiviral -24 and Pf growth 96h inconclusive.
O=C(COc1ccc(Cl)cc1)Nc1ccc(N2CCN(C(=O)c3ccco3)CC2)cc1 was read as Pf growth 48h inconclusive, HCV inh 10µM*, LASV entry inh inconclusive, HCMV antiviral -86*, Pf growth 96h 12µM* and MARV entry inh inconclusive.
`Cc1cccc(NC(=S)N/N=C/c2c[nH]c3ccccc23)c1` gave Pf growth 48h inconclusive, HCV inh 10µM*, LASV entry inh inconclusive, HCMV antiviral 5, Pf growth 96h 44% and MARV entry inh inconclusive.
`Cc1cccc(C(=O)NC(NCc2ccco2)C(Cl)(Cl)Cl)c1` (stereo not drawn) gave Pf growth 48h -8%, HCV inh -5%, LASV entry inh -3%, HCMV antiviral -2, Pf growth 96h -4% and MARV entry inh -2%.
`C[C@@H]1CN([C@H](C)CO)C(=O)CCCn2nncc2CO[C@H]1CN(C)S(=O)(=O)c1ccc(Oc2ccccc2)cc1` gave HCMV antiviral -8.
`O=C(Nc1cccc(Cl)c1)c1ccc2c(c1)SC1=NS(=O)(=O)CCN12` gave Pf growth 48h inconclusive, HCV inh -23%, LASV entry inh inconclusive, HCMV antiviral -79*, Pf growth 96h inconclusive and MARV entry inh inconclusive.
`CCc1c(C(=O)NCCc2ccc(N3CCCCC3)cc2)[nH]c2ccc(Cl)cc12` gave LASV entry inh -33% and MARV entry inh -2%.
`CC(=O)c1c(C)[nH]c(C(=O)CN2CCN(S(=O)(=O)c3ccccc3[N+](=O)[O-])CC2)c1C` gave Pf growth 48h inconclusive, HCV inh inconclusive, HCMV antiviral -32 and Pf growth 96h 10µM*.
Screening O=C(Nc1ccc(C(=O)N2CCC(N3CCCC3)CC2)cc1)c1ccc(Br)o1 returned Pf growth 48h inconclusive, HCV inh 9% and Pf growth 96h 48%.
Screening CNC(=S)Nc1ccc(-c2nc3ccc(C)cc3s2)cc1 returned Pf growth 48h inactive, HCV inh -25%, LASV entry inh inconclusive, HCMV antiviral 88, Pf growth 96h inactive and MARV entry inh inconclusive.
`Fc1ccccc1-c1nc(NCc2ccccc2)c2ccccc2n1` gave Pf growth 48h inconclusive, HCV inh -16%, LASV entry inh 1%, HCMV antiviral -24, Pf growth 96h inconclusive and MARV entry inh -6%[46.1 µM].
O=C(O[C@H]1CC[C@@]23CCCN2C(=O)CCC[C@H]3C1)c1ccc(Br)cc1 was read as HCMV antiviral -23.
C[C@H](CO)N1C[C@H](C)[C@H](CN(C)C(=O)Nc2ccc(C(F)(F)F)cc2)OCc2cnnn2CCCC1=O was read as HCMV antiviral 10.
Cc1ccc(S(=O)(=O)NCc2nc3cccnc3n2Cc2ccccc2Cl)c(C)c1 was read as LASV entry inh inconclusive and HCMV antiviral -25.
Screening CCN(CC)c1ccc2c(C)c(Cl)c(=O)oc2c1 returned Pf growth 48h 2%, HCV inh -14%, LASV entry inh inconclusive, HCMV antiviral 0, Pf growth 96h inconclusive and MARV entry inh inconclusive.
`CC(OC(=O)CNS(=O)(=O)c1ccc(C#N)cc1)C(=O)Nc1cccc(C#N)c1` (stereo not drawn) gave Pf growth 48h -3%, HCV inh 7%, LASV entry inh -25%, HCMV antiviral 3, Pf growth 96h -18% and MARV entry inh 16%.
For COc1ccc2[nH]c(=O)c(CN(Cc3ccco3)Cc3nnnn3Cc3ccccc3)cc2c1 the results were Pf growth 48h inconclusive, HCV inh -8%, LASV entry inh -13%, HCMV antiviral -31 and MARV entry inh -18%.
Screening N/C(=N\OC(=O)COc1ccc(Cl)cc1Br)c1ccncc1 returned Pf growth 48h inactive, HCV inh -17%, LASV entry inh 8%, HCMV antiviral -9, Pf growth 96h 108% and MARV entry inh 19%[46.1 µM].
`CCCN1CCN(C(=O)C2CCN(c3nnc(C)c4c(C)n(-c5ccc(C)cc5)nc34)CC2)CC1` gave Pf growth 48h 10µM*, HCV inh 2.2µM*, HCMV antiviral inconclusive and Pf growth 96h inconclusive.
`COc1ccc(NC(=O)c2cc(-c3ccc(OC)c(OC)c3)nc3ccccc23)c(OC)c1` gave Pf growth 48h inconclusive, HCV inh inconclusive, LASV entry inh inconclusive, HCMV antiviral -75*, Pf growth 96h 10µM* and MARV entry inh inconclusive.
`Cc1cc(C)c(NC(=O)CCCCCNC2CCCCC2)c(C)c1` gave Pf growth 48h 4%, HCV inh inconclusive, LASV entry inh -14%[46.1 µM], HCMV antiviral -10, Pf growth 96h 13µM* and MARV entry inh inconclusive.
